Screening data as filed in PubChem.
Pf growth 48h: P. falciparum growth inhibition at 48 hours (one generation); P. falciparum luciferase growth in erythrocytes, 48 h; Potency, µM (highest dose often 28.7 µM), for the others: at the top dose activity change, negative = inhibition, most hits filed as inhibitors; hit rate 5.9% among 310,000; also: % is scaled to controls: 0 for no effect and ±100 for the full control effect
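First compound was added to culture medium, then infected red cells at 0.1% parasitemia and 2% hematocrit (final). After incubation at 37 C under 5% CO2, luciferase detection reagent was dispensed and light output recorded.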
Pf growth 96h: inhibits malaria parasite growth, 96 h | P. falciparum luciferase reporter growth, 96 h | Potency, µM (doses to about 28.7 µM), for the others: at the top dose activity change, negative = inhibition, hits mostly inhibitors | hit rate 6.9% among 320,000 | AID 504834; also: % is scaled to controls: 0 for no effect and ±100 for the full control effect
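Plates of compound plus infected erythrocytes (2% hematocrit, 0.05% parasitemia final) incubate 96 hours, 37 C, 5% CO2. Detection reagent added; reduced luminescence from the parasites' luciferase reporter flags inhibition.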
SARS PLP yeast: inhibitors of SARS-CoV papain-like protease in yeast; S. cerevisiae expressing SARS-CoV PLpro, growth rescue; Potency, µM (highest dose often 32.9 µM), for the others: at the top dose activity, positive = growth rescue, actives largely listed as activators; hit rate 0.19% among 330,000; AID 485353; calls by dose curve; also: 0% is about no effect; nearly all actives have a fitted effect of over 55% in size
AmpC inh detg: AmpC beta-lactamase inhibition with detergent present | P00811 | Potency, µM (highest dose often 114 µM), without a hit: at the highest dose activity change, negative = inhibition, most hits filed as inhibitors | AmpC hydrolysis of nitrocefin, absorbance 480 nm, 0.01% Triton | hit rate 0.041% among 370,000;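 also: 0% = no-compound wells and -100% = no-enzyme wells; nearly all actives have a fitted effect of over 25% in size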
Target sequence (P00811 whole entry, looked up): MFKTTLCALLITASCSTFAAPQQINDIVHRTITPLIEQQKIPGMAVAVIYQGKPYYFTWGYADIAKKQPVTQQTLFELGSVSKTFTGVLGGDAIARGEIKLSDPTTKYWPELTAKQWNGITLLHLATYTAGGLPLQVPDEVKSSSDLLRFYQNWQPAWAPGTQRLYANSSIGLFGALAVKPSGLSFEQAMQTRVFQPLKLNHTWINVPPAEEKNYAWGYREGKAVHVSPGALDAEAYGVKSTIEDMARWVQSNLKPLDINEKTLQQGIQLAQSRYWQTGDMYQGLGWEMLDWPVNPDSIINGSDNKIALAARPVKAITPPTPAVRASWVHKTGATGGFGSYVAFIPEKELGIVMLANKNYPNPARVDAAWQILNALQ
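20 mM phosphate pH 7.0 + 0.01% (detergent screen) or 0.0001% Triton X-100; 5.3 nM AmpC reagent; cpd preinc 15 min RT; nitrocefin (800 uM stock) to start; A480 q20 s × 4 min; Activity was normalised to no-enzyme and no-compound control wells.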
AmpC no deterg: inhibitors of E. coli AmpC beta-lactamase without detergent; P00811; AID 485341; Potency, µM (top dose mostly 57.1 µM), for inactives: at the top dose activity change, negative = inhibition, most hits filed as inhibitors; AmpC nitrocefin hydrolysis, absorbance 480 nm, 0.0001% Triton; hit rate 0.52% among 330,000;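 also: plate controls were no compound for no effect and no enzyme for full effect; nearly all actives have a fitted effect of over 20% in size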
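20 mM phosphate pH 7.0 + 0.01% (detergent screen) or 0.0001% Triton X-100; 5.3 nM AmpC reagent; cpd preinc 15 min RT; nitrocefin (800 uM stock) to start; A480 q20 s × 4 min; Activity was normalised to no-enzyme and no-compound control wells.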
Sm TGR inh: S. mansoni TGR enzyme inhibition. Q962Y6. purified TGR, DTNB reduction, TNB absorbance 405 nm. Potency, µM (top dose mostly 114 µM), inactives show at the top dose activity change, negative = inhibition, actives largely listed as inhibitors. hit rate 3% among 360,000. AID 485364; also: % is scaled to controls: 0 for no effect and ±100 for the full control effect; nearly all actives have a fitted effect of over 60% in size
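First, TGR (20 nM dispensed) and NADPH were mixed with compound. Second, a 15 min room-temperature incubation followed. Third, further NADPH and then DTNB were added to start the reaction. Finally, TNB absorbance was monitored kinetically.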
* hit, by the source's call; i = inactive; ? = inconclusive; . = not tested or not shown; [ ] = dose if it differs, or a comment. In the library only some 12% were active in any assay of this set; here they are far more common. Unless noted, calls follow the shape of the dose curve; as a rule, active = well fitted curve in the direction sought with a large enough effect; inconclusive = small, poorly fitted or top-dose-only effect, or another doubt; inactive = no such curve, though single readings can be large; an effect the other way counts as inactive or inconclusive. Potency is read from the fitted curve at half-maximal effect.

SMILES	Pf growth 48h	Pf growth 96h	SARS PLP yeast	AmpC inh detg	AmpC no deterg	Sm TGR inh
Cc1ccccc1NS(=O)(=O)c1ccc(C(=O)N2CCN(c3ccccc3O)CC2)cc1	13µM*	5.2µM*	1%	1%	37%	5%
O=C(CCn1c(=O)c2cccn2c2cccnc21)NCc1ccc(F)cc1	.	.	.	0%	.	1%
CCCCOc1ccc(C(=O)N/C(=C\c2cccc([N+](=O)[O-])c2)C(=O)OC(C)C)cc1	0.59µM*	0.47µM*	-4%	1%	-20%	37%
CCCN(CCC)C(=O)C1CCN(c2ccc(S(=O)(=O)N3CCOCC3)cc2[N+](=O)[O-])CC1	?	5.2µM*	1%	-12%	173%	8%
CCCc1ccc(OCc2ccc(C(=O)N3CCCC3)o2)cc1	10µM*	23%	-12%	1%	97%	-15%
O=C(Nc1cccc(F)c1)N1CC=C(c2ccc(Cl)cc2)CC1	.	5.9µM*	-16%	0%	-40%	-15%
COc1ccnc(Oc2ccccc2)c1C#N	30%	0%	5%	?	-15%	-22%
CC1=CC(C)(C)Nc2ccc(OC(=O)c3ccco3)cc21	12µM*	9.3µM*	-9%	-13%	-30%	-20%
CC1=C(C(=O)NC2CCCCC2C)C2(CCC(C)CC2)OC1=O (centres undefined)	9.3µM*	-5%	7%	?	0%	3%
O=C(c1cc([N+](=O)[O-])ccc1Cl)N1c2ccccc2Sc2ccccc21	7.4µM*	2.1µM*	2%	?	?	-8%
Cc1cc(N/N=C/c2ccc(O)cc2)c2cccc(C)c2n1	0.37µM*	9.3µM*	-6%	2%	-23%	-21%
COc1ccc(S(=O)(=O)NCC(c2cccnc2)N2CCN(c3ccccc3)CC2)cc1C (centres undefined)	.	?	-33%	-4%	76%	?
Cc1cc(C)c(NC(=O)C2CCN(c3nnc(C)c4c(C)n(-c5ccccc5)nc34)CC2)c(C)c1	.	.	.	20%	.	-4%
O=C(CCS(=O)(=O)c1ccccc1)N(CCCN1CCOCC1)c1nc2c(F)cccc2s1	46%	78%	3%	-2%	239%	11µM*
O=C(COC(=O)CSc1ccc(Br)cc1)NCc1ccco1	0%	12%	-1%	-17%	-9%	-20%
Cc1cc(O)c(C(=O)/C=C/c2cccc([N+](=O)[O-])c2)c(=O)o1	?	?	2%	1%	14µM*	0%
COc1c(O)c(=O)n2c3ccccc3c3ccnc1c32	10µM*	?	1%	-8%	-3%	4µM*
CCOC(=O)C1CCN(C(=O)c2ccc3c(=O)n4nc(Nc5ccccc5)sc4nc3c2)CC1	.	.	.	-10%	.	-6%
COc1ccc(CCNC(=O)Cc2ccc([N+](=O)[O-])cc2)cc1OC	-7%	-14%	0%	-1%	-9%	-15%
O=C(CSc1nnc(-c2cccs2)n1-c1ccccc1)N1CCOCC1	-10%	.	0%	-13%	-3%	-1%
CC(=O)c1ccc(N2C(=O)N(Cc3cccc(C(F)(F)F)c3)c3ccccc3S2(=O)=O)cc1	.	.	.	7%	.	9%
CCOC(=O)Cn1c(=O)n(C2CCCCC2)c2nc(-c3ccc(OCC)cc3)nc(C(N)=O)c21	.	.	.	2%	.	-1%
CCn1c2ccccc2c2cc(NC(=O)C(=O)N3CCOCC3)ccc21	19%	?	3%	5%	31%	0%
O=C(N/N=C/c1ccc([N+](=O)[O-])o1)c1ccc(O)cc1	1.7µM*	1µM*	5%	-13%	172%	10%
Cc1ccc(C(=O)COC(=O)c2c(C)cc(=O)oc2C)cc1[N+](=O)[O-]	6%	23%	0%	-2%	-22%	1%
CCN1CCN(Cc2ccc(NC(=O)c3ccc(C)c(NC(=O)c4cc(-c5ccc(Br)cc5)n[nH]4)c3)cc2C(F)(F)F)CC1	1µM*	1.9µM*	0%	4%	3%	7%
